According to PubChem BioAssay (Tox21):
Several values for one entry are separate records, joined by “and”; a condition that tells them apart may be missing. Equal values may be shown once. Records with an inconclusive call do not appear. Where a structure was tested more than once in an assay, its records may differ in their call. Activity calls are given as the source filed them. The call rests on the fitted dose curve; in most records, active means well fitted curve in the direction sought with a large enough effect in the repeat runs; inconclusive means weak or mixed curves; inactive means no such curve, though single readings can be large; an effect the other way counts as inactive or inconclusive.

How the values were obtained:
[1] = A CellTox Green Cytotoxicity Assay to monitor cytotoxicity in HEK293 cells - 40 hour (AID 1224871); further: nearly all actives have a fitted effect of over 45% in size; further: potency means the concentration at half of the fitted maximal effect
In short: (§1)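 Tox21 screen in HEK293: membrane-impermeant cyanine dye fluoresces on binding dead-cell DNA; compound pinned 5 h post-seeding, plates held at 37 C, signal read repeatedly through 40 h.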

[2] = qHTS RealTime-Glo MT Cell Viability Assay in HepG2 cells - 8 hour (AID 1224873); further: nearly all actives have a fitted effect of over 55% in size
In short: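 HepG2 cells mixed with RealTime-Glo MT reagents (NanoLuc plus cell-permeant prosubstrate) were seeded at 600 cells/well, incubated 5 h at 37 C/5% CO2, then pinned with compounds in DMSO; nonlytic luminescence tracked viability during 40 h treatment.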

[3] = qHTS RealTime-Glo MT Cell Viability Assay in HEK293 cells - 40 hour (AID 1224874); settings: RealTime-Glo luminescence; max response: stronger effect = lower value; further: nearly all actives have a fitted effect of over 50% in size; further: potency means the concentration at half of the fitted maximal effect
In short: (§2)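 HEK293 + NanoLuc + prosubstrate, 600 cells/well; 5 h, 37 C/5% CO2; compound 23 nL in DMSO by pintool; 37 C; luminescence read at 0, 8, 16, 24, 32 and 40 h time points.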

[4] = qHTS RealTime-Glo MT Cell Viability Assay in HepG2 cells - 32 hour (AID 1224877); further: nearly all actives have a fitted effect of over 55% in size
In short: (§3)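 Real-time, nonlytic viability: 600 HepG2 cells/well mixed with NanoLuc enzyme plus prosubstrate; 5 h settle, compound (DMSO) added by pintool; luminescence monitored over 40 h at 37 C.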

[5] = A CellTox Green Cytotoxicity Assay to monitor cytotoxicity in HepG2 cells - 40 hour (AID 1224879); further: nearly all actives have a fitted effect of over 40% in size; further: potency means the concentration at half of the fitted maximal effect
In short: (§4)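 Measurements at 0, 8, 16, 24, 32 and 40 h of treatment captured CellTox Green fluorescence in HepG2 cells that had been co-plated with reagent and preincubated 5 h at 37 C/5% CO2.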

[6] = qHTS RealTime-Glo MT Cell Viability Assay in HEK293 cells - 0 hour (AID 1224880); further: top concentration of the series differs between compounds; nearly all actives have a fitted effect of over 45% in size
In short: as §2

[7] = A CellTox Green Cytotoxicity Assay to monitor cytotoxicity in HEK293 cells - 32 hour (AID 1224881); further: nearly all actives have a fitted effect of over 40% in size
In short: as §1

[8] = A CellTox Green Cytotoxicity Assay to monitor cytotoxicity in HepG2 cells - 0 hour (AID 1224882); further: nearly all actives have a fitted effect of over 35% in size
In short: as §4

[9] = A CellTox Green Cytotoxicity Assay to monitor cytotoxicity in HEK293 cells - 8 hour (AID 1224884); further: nearly all actives have a fitted effect of over 35% in size
In short: as §1

[10] = qHTS RealTime-Glo MT Cell Viability Assay in HepG2 cells - 16 hour (AID 1224885); further: nearly all actives have a fitted effect of over 50% in size
In short: as §3

[11] = qHTS RealTime-Glo MT Cell Viability Assay in HEK293 cells - 24 hour (AID 1224886); further: nearly all actives have a fitted effect of over 50% in size; further: potency means the concentration at half of the fitted maximal effect
In short: (§5)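 Cells + reagent dispensed (600 cells/well, HEK293) → 5 h at 37 C/5% CO2 → 23 nL compound in DMSO pinned → 40 h at 37 C → luminescence read at 0, 8, 16, 24, 32, 40 h.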

[12] = A CellTox Green Cytotoxicity Assay to monitor cytotoxicity in HEK293 cells - 16 hour (AID 1224888); further: nearly all actives have a fitted effect of over 35% in size
In short: as §1

[13] = qHTS RealTime-Glo MT Cell Viability Assay in HepG2 cells - 0 hour (AID 1224889); further: nearly all actives have a fitted effect of over 50% in size
In short: as §3

[14] = A CellTox Green Cytotoxicity Assay to monitor cytotoxicity in HepG2 cells - 8 hour (AID 1224890); further: nearly all actives have a fitted effect of over 45% in size
In short: as §4

[15] = A CellTox Green Cytotoxicity Assay to monitor cytotoxicity in HEK293 cells - 24 hour (AID 1224875); further: series mostly up to about 77 µM; nearly all actives have a fitted effect of over 45% in size
In short: as §1

[16] = A CellTox Green Cytotoxicity Assay to monitor cytotoxicity in HepG2 cells - 16 hour (AID 1224876); further: nearly all actives have a fitted effect of over 45% in size
In short: as §4

[17] = A CellTox Green Cytotoxicity Assay to monitor cytotoxicity in HepG2 cells - 24 hour (AID 1224878); further: nearly all actives have a fitted effect of over 45% in size
In short: as §4

[18] = A CellTox Green Cytotoxicity Assay to monitor cytotoxicity in HepG2 cells - 32 hour (AID 1224883); further: nearly all actives have a fitted effect of over 50% in size; further: potency means the concentration at half of the fitted maximal effect
In short: as §4

[19] = qHTS RealTime-Glo MT Cell Viability Assay in HEK293 cells - 8 hour (AID 1224887)
In short: as §2

[20] = qHTS RealTime-Glo MT Cell Viability Assay in HEK293 cells - 16 hour (AID 1224872)
In short: as §5
On the % scale 0 is the no-effect control and ±100 the full control effect.

COc1ccc(-c2coc3cc(O)cc(O)c3c2=O)cc1
inactive: Potency [1] | Potency [2] | Potency [4] | Potency [6] | Potency [7] | Potency [8] | Potency [9] | Potency [10] | Potency [12] | Potency [13] | Potency [14]
active: Potency [3] 49.4 µM | Potency [5] 55.4 µM | Potency [11] 44 µM

C[C@]12CC[C@@H]3c4ccc(O)cc4CC[C@H]3[C@@H]1CC[C@H]2O
active: Potency [3] 5.59 µM and 15.5 µM | Potency [5] 9.94 µM and 34.7 µM | Potency [18] 11.2 µM and 34.7 µM | Potency [11] 5.59 µM and 13.8 µM
inactive: Potency [1] | Potency [2] | Potency [15] | Potency [16] | Potency [4] | Potency [17] | Potency [6] | Potency [7] | Potency [8] | Potency [9] | Potency [10] | Potency [19] | Potency [12] | Potency [13] | Potency [14]

Cc1ccc(S(=O)(=O)NCl)cc1
inactive: Potency [1] | Potency [20] | Potency [2] | max response [3] 4.42% and 3.53% | Potency [16] | Potency [4] | Potency [17] | Potency [5] | Potency [6] | Potency [8] | Potency [18] | Potency [9] | Potency [10] | Potency [11] | Potency [19] | Potency [12] | Potency [13] | Potency [14]

C=CN1CCCC1=O
inactive: Potency [1] | Potency [20] | Potency [2] | max response [3] 0.332% and -7.88% | Potency [16] | Potency [4] | Potency [17] | Potency [5] | Potency [6] | Potency [8] | Potency [18] | Potency [9] | Potency [10] | Potency [11] | Potency [19] | Potency [12] | Potency [13] | Potency [14]

CN(Cc1cnc2nc(N)nc(N)c2n1)c1ccc(C(=O)N[C@@H](CCC(=O)O)C(=O)O)cc1
inactive: Potency [1] | Potency [20] | Potency [2] | Potency [16] | Potency [4] | Potency [17] | Potency [5] | Potency [6] | Potency [8] | Potency [18] | Potency [9] | Potency [10] | Potency [12] | Potency [13] | Potency [14]
active: Potency [3] 49 nM and 53.5 nM

C1CN(SSN2CCOCC2)CCO1
54.4 µM (active) and inactive: Potency [1]
inactive: Potency [20] | max response [3] -14.4% | Potency [16] | Potency [4] | Potency [17] | Potency [5] | Potency [6] | Potency [8] | Potency [18] | Potency [9] | Potency [10] | Potency [11] | Potency [19] | Potency [12] | Potency [13] | Potency [14]

Clc1ccc(Sc2cc(Cl)c(Cl)cc2Cl)cc1
inactive: Potency [1] | Potency [20] | Potency [2] | max response [3] -26.8% and 1% | Potency [16] | Potency [4] | Potency [17] | Potency [5] | Potency [6] | Potency [8] | Potency [18] | Potency [9] | Potency [10] | Potency [11] | Potency [19] | Potency [12] | Potency [13] | Potency [14]

O=C(O)COCCN1CCN(C(c2ccccc2)c2ccc(Cl)cc2)CC1 (centres undefined)
inactive: Potency [1] | Potency [20] | Potency [2] | max response [3] 5.07% and 2.04% | Potency [16] | Potency [4] | Potency [17] | Potency [5] | Potency [6] | Potency [8] | Potency [18] | Potency [9] | Potency [10] | Potency [11] | Potency [19] | Potency [12] | Potency [13] | Potency [14]

Oc1ccc(C(c2ccc(O)cc2)C(Cl)(Cl)Cl)cc1
inactive: Potency [1] | Potency [2] | Potency [15] | Potency [16] | Potency [4] | Potency [17] | Potency [5] | Potency [6] | Potency [8] | Potency [18] | Potency [9] | Potency [10] | Potency [19] | Potency [12] | Potency [13] | Potency [14]
active: Potency [3] 34.5 µM

CCCCCCCC/C=C\CCCCCCCC(=O)O
inactive: Potency [1] | Potency [20] | Potency [2] | max response [3] 12.6% and 4.42% | Potency [16] | Potency [4] | Potency [17] | Potency [5] | Potency [6] | Potency [7] | Potency [8] | Potency [18] | Potency [9] | Potency [10] | Potency [11] | Potency [19] | Potency [12] | Potency [13] | Potency [14]

CCC/C=C/C=O
inactive: Potency [1] | Potency [20] | Potency [2] | max response [3] -4.27% and 1.77% | Potency [16] | Potency [4] | Potency [17] | Potency [5] | Potency [6] | Potency [7] | Potency [8] | Potency [18] | Potency [9] | Potency [10] | Potency [11] | Potency [19] | Potency [12] | Potency [13] | Potency [14]

COC(=O)C(C)Oc1ccc(Oc2ncc(C(F)(F)F)cc2Cl)cc1 (centres undefined)
inactive: Potency [1] | Potency [2] | max response [3] -25% | Potency [16] | Potency [4] | Potency [17] | Potency [5] | Potency [6] | Potency [7] | Potency [8] | Potency [18] | Potency [9] | Potency [10] | Potency [12] | Potency [13] | Potency [14]
